Where “and” joins values, the source holds several entries; their conditions need not be identical. Equal entries are not always repeated. This is part of a sample that, as a whole, favours compounds with a hit. Of some 83,000 tested, about 20% had one in any assay.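 Negative percent growth values reflect cell death: -40 means 40% of the cells present at the start died, and -100 means all died.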 Calls of active or inactive are those of the source.
The molecules below were run on NCI/ADR-RES ovarian (assay: NCI-60 one-dose screen, 48 h (100 = growth as untreated, 0 = no growth, -100 = all killed)). Settings: 4.75 µM.
Procedure: Growth inhibition of the NCI/ADR-RES human […] tumor cell line is measured as a screen for anti-cancer activity. Cells are grown in 96 well plates and exposed to the test compound for 48 hours. Compounds are tested at a single concentration, which is 10^-5 M for most compounds. The reported endpoint is percent growth (GI% or GIPRCNT), where numbers from 0 - 100% represent growth inhibition, and numbers from -100% - 0 represent cell death. For example, a value of 40 represents 60% growth inhibition. A value of 0 means no net growth occurred over the course of the experiment. A value of -40 indicates 40% of cells at the beginning of the experiment died by the end of the experiment. A value of -100 means all cells are dead at the end of the experiment.
NCI-60 Human Tumor Cell Lines Screen was performed using the standard one-dose NCI protocol, which is described in more detail at https://dtp.cancer.gov/discovery_development/nci-60/default.htm.
Compounds with GIPRCNT values below 10 were considered active. Activity score was based on GIPRCNT using the following formula: […]
Score is 0 for GIPRCNT values of 100 or above, 50 for GIPRCNT values of 0, and 100 for GIPRCNT values of -100.

Q: How did the growth turn out when `CC(=O)OCC1OC([S-])C(OC(C)=O)C(OC(C)=O)C1OC(C)=O.[Au+].c1ccc(CN2[CH-]N(Cc3ccccc3)C(c3ccccc3)=C2c2ccccc2)cc1` was run?
A: 53.3% (inactive)

Same assay, conditions: 10 µM

Q: Which growth does the source give for `CC(=O)OCC1OC([S-])C(OC(C)=O)C(OC(C)=O)C1OC(C)=O.[Au+].c1ccc(CN2[CH-]N(Cc3ccccc3)C(c3ccccc3)=C2c2ccccc2)cc1` here?
A: 66.5% (inactive)

Same assay, conditions: 10 µM unless noted

Q: `CCCCCCCCCCCCCCCC[n+]1ccccc1` was tested. Which growth did it give?
A: 41.7% (inactive) and 69.3% (inactive)

Q: `C[C@]12CC[C@H]3[C@@H](C[C@@H]4SC(Nc5cccc(F)c5)=N[C@@]45CC(=O)CC[C@]35C)[C@@H]1CCC2=O` was tested. Which growth did it give?
A: 55.4% (inactive)

Q: `COc1c(O)cc2c(c1OC)-c1ccc(SC)c(=O)cc1C(NC(C)=O)CC2` (stereo not given) was tested. Which growth did it give?
A: -1.28% (active)

Q: For `O=S(OO)c1cc(Cl)c(O)c(Cl)c1` (stereo not given), which growth is on record?
A: 101% (inactive)

Q: For `O=C(NC1=NCC[Se]1)c1ccccc1O`, which growth is on record?
A: 21.5% (inactive)

Q: For `Cn1cc(-c2csc(-c3cn(CCCCN4CCOCC4)c4ccc(F)cc34)n2)c2cccnc21`, which growth is on record?
A: 76.8% (inactive)

Q: How did the growth turn out when `O=C/C=C/c1ccco1` was run?
A: 109% (inactive)

Q: `CC1=C(C)C(=O)O[C@@H]([C@](C)(O)[C@]2(O)CC[C@@]3(O)[C@@H]4C[C@H]5O[C@]56CC=CC(=O)[C@]6(C)[C@H]4CC[C@]23C)C1` was tested. Which growth did it give?
A: 42.6% (inactive)

Q: `COc1ccc(N)cc1N` was tested. Which growth did it give?
A: 106% (inactive)

Q: With `CC1=C2[C@H]3OC(=O)[C@@H](C)[C@@H]3CC[C@@]2(C)C=CC1=O` as the molecule, how does the growth read?
A: 13.8% (inactive)

Q: `Cc1ccc(NC2=N[C@]34CC(=O)CC[C@]3(C)[C@H]3CC[C@]5(C)C(=O)CC[C@H]5[C@@H]3C[C@@H]4S2)c(C)c1` was tested. Which growth did it give?
A: 53.4% (inactive)

Q: For `CCC1CCC(=O)O1` (stereo not given), which growth is on record?
A: 112% (inactive) and 124% (inactive)

Q: How did the growth turn out when `CN1[C@@H](CC(=O)c2ccccc2)CCC[C@H]1CC(=O)c1ccccc1` was run?
A: 99% (inactive)

Q: `O=C(O)CNCP(=O)(O)O` was tested. Which growth did it give?
A: 110% (inactive)

Q: For `CC1(C)N(Nc2ccccc2)C(=O)C2CCCN21` (stereo not given), which growth is on record?
A: 85.9% (inactive)

Q: Which growth does the source give for `CC1(C)C=Cc2c(ccc3c2[N+]([O-])=C2C3=C[C@@]34NC(=O)[C@]5(CCCN5C3=O)C[C@@H]4C2(C)C)O1` here?
A: 54.6% (inactive)

Q: Which growth does the source give for `N#CC(N)c1ccccc1` (stereo not given) here?
A: 108% (inactive)

Q: How did the growth turn out when `CC12CCC3C(CCC4CC(O)CCC43C)C1CCC2=O` (stereo not given) was run?
A: 163% (inactive)

Q: With `CCOC(=O)c1cncn1C(C)c1ccccc1` (stereo not given) as the molecule, how does the growth read?
A: 109% (inactive)

Q: For `CCCC1CCCCC12C(=O)NC(=O)NC2=O` (stereo not given), which growth is on record?
A: 99.6% (inactive) and 104% (inactive)

Q: `Cc1c(C)c(N)c(C)c(C)c1N` was tested. Which growth did it give?
A: 96.1% (inactive)

Q: With `O=C(O)C(F)F` as the molecule, how does the growth read?
A: 113% (inactive)

Q: Which growth does the source give for `S=P(SP(=S)(c1ccccc1)c1ccccc1)(c1ccccc1)c1ccccc1` here?
A: 104% (inactive)

Q: With `CC[C@H](C)[C@H](NC(=O)CN(C)C)C(=O)N(C)[C@H](C[C@@H](OC(C)=O)c1nc(C(=O)NC23CC(C(=O)OC)(C2)C3)cs1)C(C)C` as the molecule, how does the growth read?
A: 77.8% (inactive)

Q: Which growth does the source give for `CO[C@@H]([CH2][Hg][O]C(=O)c1ccccc1)[C@@H]([CH2][Hg][O]C(=O)c1ccccc1)OC` here?
A: 105% (inactive)

Q: How did the growth turn out when `COc1cc2c(c(OC)c1OC)-c1ccc(O)cc1[C@@H](NC(C)=O)CC2` was run?
A: 11.1% (inactive) and -2.64% (active)

Q: `CN1CCN(c2ccc(Cl)cc2)CC1` was tested. Which growth did it give?
A: 70.1% (inactive)

Q: For `CN(C)[C@@H]1C(=O)C(C(N)=O)=C(O)[C@@]2(O)C(=O)C3=C(O)c4c(O)ccc(Cl)c4[C@@](C)(O)[C@H]3C[C@@H]12`, which growth is on record?
A: 104% (inactive) and 109% (inactive)

Q: Which growth does the source give for `C[C@]12CC[C@H]3[C@@H](CC=C4c5nc(N)sc5CC[C@@]43C)[C@@H]1CC[C@@H]2O` here?
A: 102% (inactive)

Q: With `CC[C@H](C)[C@H](NC(=O)[C@H]1CCCCN1C)C(=O)N(C)[C@H](C[C@@H](OC(C)=O)c1nc(C(=O)N[C@@H](Cc2ccccc2)C[C@H](C)C(=O)O)cs1)C(C)C` as the molecule, how does the growth read?
A: 12.2% (inactive)

Q: For `COc1cc(-c2ccc(N)c(OC)c2)ccc1N`, which growth is on record?
A: 105% (inactive)

Q: `NC(N)=NC(N)=Nc1ccc(Cl)cc1` was tested. Which growth did it give?
A: 113% (inactive)

Q: Which growth does the source give for `O=CC1(c2ccccc2)CCN(Cc2ccccc2)CC1` here?
A: 101% (inactive)

Q: For `O=C(O)c1ccc(=O)[nH]c1`, which growth is on record?
A: 88.9% (inactive) and 102% (inactive)

Q: How did the growth turn out when `COc1ccc(/C=C(/C)[N+](=O)[O-])cc1OC` was run?
A: 74.7% (inactive) and 3.26% (active)

Q: Which growth does the source give for `CC(C)COC(=O)Cc1ccccc1` here?
A: 110% (inactive)

Q: How did the growth turn out when `O=[N+]([O-])c1cc(Cl)c(Cl)c([N+](=O)[O-])c1Cl` was run?
A: 80% (inactive)

Q: Which growth does the source give for `O=NN1CCCCC1` here?
A: 110% (inactive)

From PubChem BioAssay (NCI)
